Drawing on PubChem BioAssay, this text covers growth inhibition, inhibition and outcome for three compounds.

Assay [1] in a line: antimalarial activity against Dd2 strain (AID 2302;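 active = growth inhibition above 50% at the single 2 µM test dose, taken to imply half-maximal potency below 2 µM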;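 note: 0% = DMSO untreated growth and 100% = chloroquine plus artemisinin killed control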). The note with it: P. falciparum Dd2 in RBCs, LDH growth readout, 72 h; at 2 µM; hits give high values.
The nature of assay [2]: HepG2 cytotoxicity, primary screen, cytotoxicity control for P. falciparum antimalarial project, cell-based, ATP luminescence (AID 2303;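 active = inhibition above 50%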;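 note: 0% = DMSO wells and 100% = digitonin-killed cells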). The following applies: HepG2 viability, 24-48 h, at 10 µM, hits give high values.
In assay [3] the target is L-lactate dehydrogenase (Plasmodium falciparum (isolate CDC / Honduras)) (UniProt Q27743). Briefly: PfLDH activity inhibition – cell lysate, 3D7 strain, counter-screen for P. falciparum growth inhibition project (AID 2304).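 Note: 0% = vehicle and 100% = reference inhibitor.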 The following applies: P. falciparum 3D7 crude extract, LDH APAD/NBT absorbance; at 2 µM; hits give high values. For orientation: Counterscreens check selectivity or assay interference.

A short description of assay [4]: inhibition of 3D7 malaria parasite growth – strain 3D7 (AID 2306).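 Note: 0% = DMSO wells and 100% = chloroquine plus artemisinin control wells.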 The note with it: P. falciparum 3D7 erythrocytic growth, LDH absorbance, 72 h; at 2 µM; hits give high values.
Assay [5] concerns the target Calcium-dependent protein kinase 1 (Plasmodium falciparum (isolate 3D7)) (UniProt P62344). Briefly: PfCDPK1 kinase inhibitors, biochemical, TCAMS library (AID 1159585; cut-off not given, nearly all actives have IC50 up to about 0.98 µM;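 note: inhibitors leave more ATP so luminescence rises with inhibition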). The note with it: recombinant PfCDPK1, Kinase-Glo ATP depletion luminescence. For orientation: Kinase-Glo measures the ATP left after a reaction by luminescence.
In assay [6] the target is Plasmodium falciparum protein kinase 6 (PK6, PF3D7_1337100) (UniProt Q8IDW1). The assay can be described thus: PfPK6 kinase inhibitors, biochemical, TCAMS library (AID 1159586). The note with it: recombinant PfPK6, Kinase-Glo ATP depletion luminescence.
Assay [7] has as its target Protein kinase 7 (PK7), Plasmodium falciparum 3D7 (PF3D7_0213400) (UniProt Q7YTF7). The assay can be described thus: inhibition of Plasmodium PK7 catalytic activity – biochemical, TCAMS antimalarial set, Kinase-Glo luminescence (AID 1159587). The note with it: recombinant PfPK7, Kinase-Glo ATP depletion luminescence.
The target of assay [8] is Calcium-dependent protein kinase 4 (Plasmodium falciparum (isolate 3D7)) (UniProt Q8IBS5). Briefly: PfCDPK4 kinase inhibitors, biochemical, TCAMS library (AID 1159588; cut-off not given, nearly all actives have IC50 up to about 0.91 µM). The following applies: recombinant PfCDPK4, Kinase-Glo ATP depletion luminescence.

A number with no mark means an inactive call. For part of these data: Potency and affinity values are given separately. The source made the active and inactive calls. Unless noted, the rule behind the calls is not given here.

Sequence of Calcium-dependent protein kinase 1 (Plasmodium falciparum (isolate 3D7)) (P62344 whole entry, looked up): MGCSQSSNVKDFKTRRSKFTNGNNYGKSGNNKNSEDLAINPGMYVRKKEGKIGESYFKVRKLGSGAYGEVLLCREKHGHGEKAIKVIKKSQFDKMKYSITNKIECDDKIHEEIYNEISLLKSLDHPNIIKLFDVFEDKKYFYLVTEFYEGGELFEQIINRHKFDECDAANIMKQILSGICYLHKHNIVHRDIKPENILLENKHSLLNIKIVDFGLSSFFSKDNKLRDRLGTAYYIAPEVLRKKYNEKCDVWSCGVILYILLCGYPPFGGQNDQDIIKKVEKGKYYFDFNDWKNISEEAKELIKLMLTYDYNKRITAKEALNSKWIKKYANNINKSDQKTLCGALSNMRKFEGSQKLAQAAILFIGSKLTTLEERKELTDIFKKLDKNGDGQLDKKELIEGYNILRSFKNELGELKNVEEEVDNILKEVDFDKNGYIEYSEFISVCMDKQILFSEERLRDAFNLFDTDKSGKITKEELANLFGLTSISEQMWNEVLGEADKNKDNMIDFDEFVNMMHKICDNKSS
Sequence of Protein kinase 7 (PK7), Plasmodium falciparum 3D7 (PF3D7_0213400) (Q7YTF7 1-343): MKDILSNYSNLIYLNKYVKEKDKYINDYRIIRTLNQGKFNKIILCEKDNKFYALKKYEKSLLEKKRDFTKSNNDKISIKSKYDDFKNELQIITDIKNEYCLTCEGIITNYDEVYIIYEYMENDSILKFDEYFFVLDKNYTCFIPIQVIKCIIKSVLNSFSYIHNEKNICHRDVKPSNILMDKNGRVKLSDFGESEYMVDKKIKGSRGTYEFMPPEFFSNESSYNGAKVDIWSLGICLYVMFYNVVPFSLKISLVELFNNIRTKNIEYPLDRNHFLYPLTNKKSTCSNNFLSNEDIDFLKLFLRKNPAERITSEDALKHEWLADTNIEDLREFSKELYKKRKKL
Sequence of L-lactate dehydrogenase (Plasmodium falciparum (isolate CDC / Honduras)) (Q27743 whole entry, looked up): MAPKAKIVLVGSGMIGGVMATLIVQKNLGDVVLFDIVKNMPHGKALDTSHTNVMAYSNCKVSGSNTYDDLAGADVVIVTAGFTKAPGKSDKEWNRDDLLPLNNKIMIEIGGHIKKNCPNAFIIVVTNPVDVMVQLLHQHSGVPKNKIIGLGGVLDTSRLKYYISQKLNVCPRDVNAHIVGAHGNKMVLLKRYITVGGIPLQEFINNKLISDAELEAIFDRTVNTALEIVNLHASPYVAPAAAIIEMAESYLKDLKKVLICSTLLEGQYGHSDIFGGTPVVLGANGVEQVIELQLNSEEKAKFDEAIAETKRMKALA
Sequence of Calcium-dependent protein kinase 4 (Plasmodium falciparum (isolate 3D7)) (Q8IBS5 whole entry, looked up): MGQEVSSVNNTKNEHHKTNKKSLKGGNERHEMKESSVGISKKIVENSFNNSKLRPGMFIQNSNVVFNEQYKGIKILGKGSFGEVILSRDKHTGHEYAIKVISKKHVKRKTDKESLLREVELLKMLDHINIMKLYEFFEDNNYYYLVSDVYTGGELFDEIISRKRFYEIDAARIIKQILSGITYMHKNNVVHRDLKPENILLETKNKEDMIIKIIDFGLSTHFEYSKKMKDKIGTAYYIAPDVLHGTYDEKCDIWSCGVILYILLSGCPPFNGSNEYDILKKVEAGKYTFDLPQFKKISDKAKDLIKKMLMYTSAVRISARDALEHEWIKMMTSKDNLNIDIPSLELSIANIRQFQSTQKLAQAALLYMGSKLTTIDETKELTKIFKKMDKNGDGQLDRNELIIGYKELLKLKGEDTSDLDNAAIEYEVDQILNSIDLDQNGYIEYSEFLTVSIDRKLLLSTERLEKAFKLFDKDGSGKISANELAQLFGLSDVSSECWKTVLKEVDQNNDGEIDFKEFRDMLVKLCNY
Sequence of Plasmodium falciparum protein kinase 6 (PK6, PF3D7_1337100) (Q8IDW1 1-305): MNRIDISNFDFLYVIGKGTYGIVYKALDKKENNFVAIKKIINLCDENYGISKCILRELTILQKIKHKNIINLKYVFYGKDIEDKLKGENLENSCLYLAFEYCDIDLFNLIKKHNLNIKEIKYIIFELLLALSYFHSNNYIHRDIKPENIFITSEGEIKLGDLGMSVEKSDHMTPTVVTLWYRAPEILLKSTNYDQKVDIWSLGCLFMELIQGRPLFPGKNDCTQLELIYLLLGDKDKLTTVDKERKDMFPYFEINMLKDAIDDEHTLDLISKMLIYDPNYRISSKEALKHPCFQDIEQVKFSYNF

Usually inhibition stands for the drop in the measured response relative to a control, in per cent. As for `COc1cccc(CNC[C@@H](O)[C@H](Cc2ccccc2)NC(=O)c2cc(C3CCCC3)cc(N3CCCCS3(=O)=O)c2)c1`, the growth inhibition is 83% (active) in assay [1] and 96% (active) in assay [4]. Besides, the inhibition was 7% in assay [2] and 4% in assay [3]. For the same compound, the outcome in assay [5], in assay [6], in assay [7] and in assay [8] was inactive.

`CC(C)CCNc1nc2ccccc2nc1Nc1cccc(C(F)(F)F)c1`: the growth inhibition in assay [1] was 99% (active); in assay [4] it was 98% (active). The inhibition is 12% in assay [2] and 1% in assay [3]. Also, the outcome in assay [5], in assay [6], in assay [7] and in assay [8] was inactive.

Regarding `COc1ccc(C2CCN(CCN3CCC(NC(=O)c4cccc(-c5ccncc5)c4)CC3)CC2)c(OC)c1`, the growth inhibition in assay [1] was 24%; in assay [4] it was 94% (active). Further, the inhibition in assay [2] is 7%; in assay [3] it was -6%. For the same compound, the outcome in assay [5], in assay [6], in assay [7] and in assay [8] was inactive.
